# Reference: PubChem BioAssay AID2284366 (EPA ToxCast)
# Records with an inconclusive call do not appear. Calls of active or inactive are those of the source. How the source made its calls: active means hit-call score of the fitted dose curve at least 0.9, where 1 is the maximum; inconclusive means response in the unintended direction; inactive means score below 0.9.
# Test system: zebrafish Peroxisome Proliferator-activated Receptor gamma (PPARg), gene 557037
# Assay: ATG_zfPPARg_EcoTox2: Attagene TRANS-FACTORIAL EcoTox-2 HepG2 Assay for zebrafish Peroxisome Proliferator-activated Receptor gamma (PPARg)
# Procedure: ATG_EcoTox2 is a cell-based, multiplexed assay created by modifying the existing Attagene TRANS-FACTORIAL system to include a panel of nuclear receptors from some or all the following species: human (Homo sapiens), african clawed frog (Xenopus laevis), rainbow trout (Oncorhynchus mykiss), japanese medaka (Oryzias latipes), and zebrafish (Danio rerio). The ECOTOX2-FACTORIAL format uses HepG2, a human liver cell line, with measurements taken at 24 hours after chemical dosing in a 24-well plate. ATG_zfPPARg_EcoTox2 is one of 29 assay components calculated in the ATG_EcoTox2 assay. It is designed to make measurements of mRNA induction, a form of inducible reporter, as detected with fluorescence intensity signals by Reverse transcription polymerase chain reaction (RT-PCR) and Capillary electrophoresis technology.The assay endpoint ATG_zfPPARg_EcoTox2 was analyzed in the positive analysis fitting direction relative to DMSO as the negative control and baseline of activity. Using a type of inducible reporter, measures of mRNA for gain-of-signal activity can be used to understand the reporter gene at the transcription factor-level as they relate to the gene PPARg. Furthermore, this assay endpoint can be referred to as a primary readout, because this assay has produced multiple assay endpoints where this one serves a reporter gene function. To generalize the intended target to other relatable targets, this assay endpoint is annotated to the nuclear receptor intended target family, where the subfamily is non-steroidal.
# Human liver HepG2 cells are transiently transfected with multiple reporter transcription units (MRTUs) in 6-well plates using FuGene 6 reagent (Roche; 3 ml FuGene/1 mg DNA). The MRTU constructs are regulated by a cis-regulating element (promoter). Each RTU expresses a GAL4-UAS that regulates the transcription of a nearby target reporter gene sequence. A major difference between the CIS and TRANS system is that in CIS activities of endogenous TFs are measured, whereas the TRANS assay evaluates changes in activities of exogenous, chimeric NR-Gal4 proteins. […] At the end of 24 hour incubation, total RNA was isolated using TriZol reagent (Invitrogen). The isolated RNA is then reverse-transcribed using oligo(dT) primer and Mo-MLV reverse transcriptase (Invitrogen) with DNAse I (Ambion) treatment for 30 min. The one-tenth of the produced cDNA was amplified by PCR using Taq DNA polymerase (Invitrogen) and two reporter sequence-specific primers. The PCR products were fluorescently labeled by primer extension with 6-arboxyfluorescein (6-FAM) 5'-labeled reporter sequence-specific primer (2 min at 95 C, 20 s at 68 C and 10 min at 72 C) and these products were digested with 5U of HpaI (New England Biolabs) for 2h at 37 C. The fragments were purified using Qiaquick PCR columns (Qiagen), analyzed on an ABI 3130xL genetic analyzer (Applied Biosystems) with peak positions identified by using a set of X-rhodamine (ROX)-labeled MapMarker1000 molecular weight standards (BioVentures). The raw capillary electrophoresis data was processed using Attagraph software (Attagene).
SMILES,outcome,AC50
O=S(=O)(O)C(F)(F)C(F)(F)C(F)(F)C(F)(F)C(F)(F)C(F)(F)F,inactive,–
O=P(Oc1ccccc1)(Oc1ccccc1)Oc1ccccc1,–,13.2 µM (active)
CCCCOCN(C(=O)CCl)c1c(CC)cccc1CC,inactive,–
[Cl][Sn]([c]1ccccc1)([c]1ccccc1)[c]1ccccc1,inactive,–
O=C(O)C(F)(F)C(F)(F)C(F)(F)C(F)(F)C(F)(F)C(F)(F)C(F)(F)F,inactive,–
